PubChem BioAssay AID1241 (SRMLSC, 2008)
Screen size: about 1,200 compounds; about 840 (70%) were called active. The rule behind the calls is not given here. So high a share suggests a set chosen from earlier hits. Not all results are given here. Measured potencies and affinities stand elsewhere.

Experiment: compounds inducing NF-kB luciferase expression – cell-based, SH-SY5Y, dose response (AID 1241)
Conditions: SH-SY5Y NF-kB promoter luciferase reporter; series mostly up to 30 µM; fold induction over control: at the top concentration

Fold induction over control, inactive:
Oc1ccc(-c2csc(Nc3ncccn3)n2)cc1O 5.94, CC(C)(C)c1ccc(OCCn2ccccc2=O)cc1 12.2, COc1ccc2oc(C(=O)c3ccccc3)c(N)c2c1 12, COc1ccc2[nH]c(-c3cccc(F)c3)cc(=O)c2c1 4.64, COc1ccc(C(=S)Nc2ccc(N(C)C)cc2)cc1 11.3, Cc1nc(-c2ccccc2)sc1-c1ccnn1C 12, Nc1ccccc1C#Cc1ccccc1 14.8, CCOC(=O)c1c(C)oc2c1c(C(c1cccnc1)N1CCCCC1)c(O)c1ccccc12 (stereo unspecified) 8.46 [at 15 µM], O=C(Nc1ccc(Cl)cc1F)c1ccccc1Br 8.66, CCOC(=O)c1cnc(SCCc2ccccc2)nc1N 10, O=C(O)c1cccc(N=NN2CCCCCC2)c1 14.9, O=C(O)c1cc(N/N=C/C=C/c2ccccc2)ccc1Cl 13, COc1ccccc1OCCN1CSC(=S)N(C)C1 0.41, CC(C)(C)c1ccc(/C=N/Nc2cccc(C(=O)O)c2)cc1 19.6, O=C(O)/C=C\C(=O)Nc1ccccc1C#Cc1ccc(Br)cc1 2.97, Cc1ccccc1Nc1nc2ccccc2s1 10.2, N=c1c(C(=O)NCc2ccccc2)cc2c(=O)n3ccccc3nc2n1Cc1ccco1 0.59, O=C(/C=C/Nc1cccc([N+](=O)[O-])c1)c1cccs1 9.94, CCOc1ccc(NC(=O)c2ccccc2O)cc1 11.3, Cc1ccc(C(=O)N/N=C2\CCc3ccccc32)c(C)c1 9.87, CCCSc1nsc(NC(=O)CCC)n1 10.6, S=C(c1ccc(-c2ccc(Br)cc2)o1)N1CCCCC1 8.44, Nc1ncn(CC(=O)c2ccccc2)n1 1.01, CCc1ccc(C(=O)NC(=S)Nc2ccc3c(c2)OCCO3)cc1 11.4, COc1ccc(-c2nnc(SC(C)C(=O)Nc3cccc(Cl)c3)o2)cc1 (stereo unspecified) 12, Cc1ccc(C(=O)/C=C/Nc2cccc([N+](=O)[O-])c2)o1 6.5, Cc1ccc(C(=O)CCNc2ccc(F)c(Cl)c2)o1 5, COc1cccc(-c2noc(-c3cccnc3)n2)c1 11.6, Cc1nn(-c2ccccc2)c(N)c1N=Nc1ccccc1 12.4, Cc1[nH]n(C(N)=S)c(=O)c1N=Nc1ccc2ccccc2c1 10.5, Nc1nc(Nc2cccc(F)c2)nc2ccccc12 13.6, COc1ccc(C2=NN(C(C#N)c3ccc(OC)c(OC)c3)C(c3ccccc3)C2)cc1 (stereo unspecified) 2.52, Cc1cc2nc(-c3cccnc3SCC(=O)NCc3ccco3)[nH]c2cc1C 6.42, COc1cc(/C=C/C(=O)CC(=O)/C=C/c2ccc(O)c(OC)c2)ccc1O 1.1, COC(=O)CCCSc1nccn1-c1ccccc1 1.03, Cc1ccc(/C=C/C(=O)Nc2ccccc2C(N)=O)cc1 9.69, O=C(/C=C/Sc1ccccc1)c1ccc(Cl)cc1 12.1 [at 15 µM], CC(=Nc1cccc(C)c1)c1sc2ccccc2c1O 12.8, Oc1ccc(-c2csc(-c3ccccc3)n2)cc1O 5.21, COC(=O)c1cc(-c2c(C)nn(-c3ccccc3)c2C)n[nH]1 1.72, Cc1ccc(C(=O)Nc2cccc(C(=O)O)c2)cc1 11.4, O=C(NC1CCCC1)c1cc(-c2cccs2)on1 27, O=C(NCCn1ccc2ccccc21)c1ccc2c(c1)OCO2 10.7, COc1ccc(C(=O)Nc2cccc(OC)c2)cc1 10.8, N/C(=N\OC(=O)c1ccc2c(c1)OCO2)c1ccc(Cl)cc1 5.91, O/N=C/c1ccc(OCc2ccccc2)c(Br)c1 12.7, Cc1ccc(COc2ccc(/C=N/O)cc2)cc1 13.4, O=C(NCCc1ccccc1)c1cc(-c2ccco2)on1 13, COc1ccc(/C(N)=N/OC(=O)CSc2ccccc2)cc1 12.8, O=C(CCSc1ccc(Cl)cc1)Nc1cccnc1 1.4, Cc1ccc(O)c(/C=N/NC(=O)c2[nH]ncc2Br)c1 10.8, CCCc1noc(-c2ccc(-c3ccccc3)cc2)n1 11.4, CCOC(=O)c1cc(C(=O)Nc2ccccc2F)nn1C 11.2, CCOC(=O)c1c(NC(=O)CC(C)C)sc(C(C)=O)c1C 2.09, CCOC(=O)c1c(C)[nH]c(C(=O)Nc2ccc3c(c2)OCO3)c1C 11.5, CC(=O)Nc1ccc(N=Nc2ccccc2)cc1 12.1, COc1cccc(C(=O)Oc2ccccc2/C=C\C(=O)c2cc3ccccc3o2)c1 1.16, O=C(/C(=C/c1ccc(Cl)cc1)c1nc2ccccc2[nH]1)c1ccccc1 0.3, COc1ccc2cc(CCNC(=O)c3cccs3)c(=O)[nH]c2c1 8.36, COc1ccc(-c2cnn3c(N)c(S(=O)(=O)C(C)(C)C)cnc23)cc1 1.32, CCOC(=O)C1=C(c2ccccc2)O/C(=C(/C#N)C(F)(F)F)S1 8.68 [at 7.5 µM], Cc1ccc(-c2nc3ccccc3s2)cc1NC(=S)NC(=O)c1ccccc1 4.53, CCc1nc2ccc(C(=O)O)cc2nc1CC 2.38, CCOc1ccc(NC(=O)c2nsc(Cl)c2Cl)cc1 9.51, CC(C)(C)c1ccc(NC(=O)Nc2ccc(OCC(=O)N3CCOCC3)cc2)cc1 8.14, O=C(OCC(=O)N1CCOCC1)c1ccccc1Cc1ccccc1 9.68, CCc1ccc(NC(=O)c2cc(C(C)C)on2)cc1 12.1, CCc1ccc(NC(=O)c2ccc3ncsc3c2)cc1 9.12, Cc1nc2ccc(NC(=O)Cc3ccccc3F)cc2s1 8.01, O=C(c1ccccc1)c1cnc(-c2ccccc2)s1 12.3, O=C(O)c1ccc(-c2nc(-c3ccc(Cl)cc3)cs2)cc1 12.6, Oc1ccc2c(c1)oc1cc(O)ccc12 6.53, CN=c1scc(C)n1/N=C/c1cc(Br)c(O)c(Br)c1 1.35, O=C(OCC(F)(F)F)c1cccc(COc2ccc3ccccc3c2)c1 12.3, COc1ccc(OCc2cccc(C(=O)Nn3cc([N+](=O)[O-])cn3)c2)cc1 7.14, COc1ccc(C(=O)OCCc2ccc(O)cc2)cc1 13.5, O=C(COC(=O)C1CCCCC1)Nc1ccc([N+](=O)[O-])cc1 1.09, Cc1cccn2cc(-c3ccc(Cl)cc3)nc12 11.2, Cc1ccc(Nc2n[nH]c(C)c2[N+](=O)[O-])c(C)c1 2.95, CC(=O)c1cc(NC(=O)c2ccccc2)c(=O)oc1C 1.02, CCOC(=O)c1sc(NC(=O)c2ccccc2OC)nc1C 2.62
